HTR5A ag ctr: HTR5A agonism, opioid heterodimer counter-screen; HTR5A agonist assay, luminescence, cell-based; activation, % at 9.3 µM; actives 0.61% (n = 340,000); AID 504692; in the data active means activation mostly above about 9.5%, no sharp cut-off; inactive means mostly below about 7.6%
MOR-DOR ag: OPRM1-OPRD1 heterodimerization agonism; actives 0.3% (n = 340,000); activation, % at 9.3 µM; P35372+P41143; cells, luminescence
Target sequence (P35372 whole entry, looked up): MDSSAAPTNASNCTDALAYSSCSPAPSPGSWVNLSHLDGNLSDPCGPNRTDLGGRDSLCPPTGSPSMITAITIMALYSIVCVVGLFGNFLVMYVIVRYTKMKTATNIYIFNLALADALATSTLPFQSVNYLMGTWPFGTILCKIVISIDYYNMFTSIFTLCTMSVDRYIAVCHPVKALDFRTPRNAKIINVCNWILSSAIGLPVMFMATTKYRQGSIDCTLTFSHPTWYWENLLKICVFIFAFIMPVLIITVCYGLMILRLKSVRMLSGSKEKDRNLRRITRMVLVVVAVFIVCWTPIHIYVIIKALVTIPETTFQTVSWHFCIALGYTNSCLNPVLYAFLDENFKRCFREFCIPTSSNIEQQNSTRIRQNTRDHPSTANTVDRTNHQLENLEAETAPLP
Target sequence (P41143 whole entry, looked up): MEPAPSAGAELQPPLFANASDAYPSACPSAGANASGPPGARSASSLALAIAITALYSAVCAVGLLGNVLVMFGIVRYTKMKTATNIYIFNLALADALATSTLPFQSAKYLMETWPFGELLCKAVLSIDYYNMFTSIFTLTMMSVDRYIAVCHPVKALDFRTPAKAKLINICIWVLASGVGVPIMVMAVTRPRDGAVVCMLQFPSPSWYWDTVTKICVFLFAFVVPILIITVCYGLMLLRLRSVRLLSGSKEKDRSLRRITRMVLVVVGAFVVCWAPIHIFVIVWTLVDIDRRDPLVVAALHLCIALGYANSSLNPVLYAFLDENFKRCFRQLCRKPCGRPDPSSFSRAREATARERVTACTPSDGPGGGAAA
OPRM1-OPRD1 inv: inverse agonist of human OPRM1-OPRD1 heterodimerization; P35372+P41143; cell-based MOR-DOR heterodimer luminescence, inverse agonism; inhibition, % at 9.3 µM; actives 0.21% (n = 340,000); in the data active means inhibition above about 22%, passing the limit was not always enough
HTR5A inv ctr: HTR5A inverse agonism, opioid heterodimer counter-screen | AID 504634 | inhibition, % at 9.3 µM | actives 0.083% (n = 340,000) | P47898 | HTR5A cell line, luminescence; in the data active means inhibition mostly above about 23%, no sharp cut-off; inactive means mostly below about 18%
MOR-DOR ag conf: confirmation of human OPRM1-OPRD1 heterodimerization agonists | shares compounds with MOR-DOR ag | activation, % at 9.3 µM | cells, MOR-DOR heterodimerization, luminescence complementation | AID 504904 | actives 45% (n = 830)
HTR5A ag counter: HTR5A agonism, opioid heterodimer counter-screen; shares compounds with MOR-DOR ag; HTR5A agonist counterscreen, cell luminescence; activation, % at 9.3 µM; actives 8% (n = 830); AID 504905; in the data active means activation above about 17%
Numbers stand for hits; n = inactive; x = not tested or not shown. Hits are enriched below; roughly 1.1% of the tested compounds scored in any of these assays. Unless noted, no stated cut-off is given here; in the data, active means activation above about 18%; inactive means the rest.

SMILES	HTR5A ag ctr	MOR-DOR ag	OPRM1-OPRD1 inv	HTR5A inv ctr	MOR-DOR ag conf	HTR5A ag counter
COc1ccc2nc3cc(Cl)ccc3c(Nc3cc(C(C)C)c(O)cc3C)c2c1	n	20	n	n	n	n
CCOc1ccc(S(=O)(=O)N2CCN(C(=O)c3ccc(C)c(S(=O)(=O)N4CCOCC4)c3)CC2)cc1	n	n	n	n	x	x
O=c1cc(CN2CCN(S(=O)(=O)c3ccccc3)CC2)nc2ccc(Cl)cn12	n	n	n	n	x	x
O=Nc1c2cc3ccccc3[nH]c-2c2ccccc12	n	n	n	n	x	x
COc1ccc(NC(=O)COc2ccccc2C(=O)NCC(c2ccccc2)N(C)C)cc1Cl (configuration not stated)	n	64	n	n	62	n
CCOc1ccc(S(=O)(=O)N(CC(=O)Nc2cccnc2)c2ccc(F)cc2)cc1	n	n	n	n	x	x
COc1ccc(CNC(=S)NNC(=O)c2cc3ccccc3o2)cc1	n	n	n	n	x	x
Cc1cc(OCC(=O)NCCN2CCOCC2)c2c(C)c(C)c(=O)oc2c1	n	n	n	n	x	x
O=C(Nc1ccc(Oc2cccc(C(F)(F)F)c2)nc1)c1ccco1	n	n	n	n	x	x
CCOc1cc(CNc2ccc(O)cc2)cc(Br)c1OCc1ccccc1F	n	n	n	n	x	x
CCOC(=O)C1CCN(C(=O)/C=C/c2ccccc2)CC1	n	n	n	n	x	x
CN(C)C(CNC(=O)CSC(=S)N1CCCC1)c1ccccc1 (configuration not stated)	n	195	n	n	183	n
COc1ccc(OC)c2sc(N(CCN(C)C)C(=O)/C=C/c3cccs3)nc12	n	n	n	n	x	x
COc1ccc(C(CNC(=O)c2cncc(Br)c2)N(C)C)cc1 (configuration not stated)	n	274.2	n	n	232.1	n
CC(=O)N1CCCC(N2CCN(c3cccc(C(F)(F)F)c3)CC2)C1 (configuration not stated)	n	n	n	n	x	x
CCCCNc1nc2c(S(=O)(=O)c3ccccc3)nnn2c2ccccc12	n	n	n	n	x	x
CN=c1scc(-c2ccccc2F)n1/N=C/c1ccc(O)c(O)c1O	n	18.3	n	n	n	n
C#CC(=O)N(c1cc(OC)ccc1OC)C(C(=O)NC1CCCC1)c1cccs1 (configuration not stated)	n	37.5	n	n	n	20.4
Cc1ccc(C)c(NC(=S)NCC(c2ccccc2)N(C)C)c1 (configuration not stated)	n	265	n	n	361	n
O=C(c1ccc2c(=O)n(Cc3ccc(Cl)cc3)c(=S)[nH]c2c1)N1CCCC1	n	n	n	n	x	x
COc1ccc(C2(C)NC(=O)N(CC(=O)NC3CCCC3)C2=O)cc1OC (configuration not stated)	n	n	n	n	x	x
CN1C(=O)c2ccccc2N(C)C1c1cccc(O)c1 (configuration not stated)	n	n	n	n	x	x
CCc1ccc(OCc2n[nH]c(=S)n2C(C)CCCC(C)C)cc1 (configuration not stated)	n	19.8	n	n	n	18.1
CC(C)Cn1nc(C(=O)NCc2ccccc2CN2CCCC2)c2ccccc2c1=O	n	163	n	n	n	n
COc1ccc(C2C(O)C(c3c[nH]c4ccccc34)=NN2C(=O)CCl)cc1 (configuration not stated)	56	60	n	n	x	x
SMILES	HTR5A ag ctr	MOR-DOR ag	OPRM1-OPRD1 inv	HTR5A inv ctr	MOR-DOR ag conf	HTR5A ag counter
COc1ccc(NC(=O)c2cc3ccccc3o2)cc1S(=O)(=O)N1CCCCC1	n	21	n	n	n	n
Cc1cccc(OCCC(=O)NCC(c2ccccc2)N(C)C)c1 (configuration not stated)	n	28.4	n	n	49.3	n
COc1ccc(C2C(C#N)=C(N)N(c3sc4c(c3C#N)CCCC4)C3=C2C(=O)CC(C)(C)C3)cc1OC (configuration not stated)	n	22.9	n	n	30.6	25.2
O=C(CN1C(=O)C2C3CCC(C3)C2C1=O)OCC(=O)c1ccccc1 (configuration not stated)	n	n	n	n	x	x
Nc1c(N(Cc2ccccc2)C(=O)COc2cccc(Cl)c2)c(=O)[nH]c(=O)n1Cc1ccccc1	n	21	n	n	n	n
Cc1ccc2c(c1C)-c1c(ccc(C)c1C)C(=O)C2=O	n	21.3	n	n	20.8	n
Cc1ncc([N+](=O)[O-])n1CC(=O)NC1CCCCCC1	n	n	n	n	x	x
CSc1cccc(NC(=O)Nc2nc3c(C)cccc3s2)c1	n	n	n	n	x	x
Oc1ccc(Oc2ccc3c(C(F)(F)F)cc(C(F)(F)F)nc3n2)cc1	n	20	n	n	82	n
CCCCN(C)Cc1cc(=O)oc2ccc3ccccc3c12	n	n	n	n	x	x
COc1ccc(NC(=O)COC(=O)c2cc(OC)c(OC)cc2NC(=O)c2ccco2)cc1OC	n	22.8	n	n	n	n
COc1ccccc1C(CC(=O)Nc1ccc(Cl)cc1)c1ccc(OC(C)C)cc1 (configuration not stated)	n	n	n	n	x	x
CCN(CC)CCN1C(=O)C2C(C(=O)Nc3ccc(C(C)C)cc3)C3C=CC2(O3)C1C(=O)NC1CCCCC1 (configuration not stated)	n	37	n	n	n	n
O=C(NCc1ccco1)c1cc2ccccc2o1	n	n	n	n	x	x
COc1ccc(/C=N/Nc2c(Cl)cc(Cl)cc2Cl)cc1CN1CCOCC1	n	30.7	n	n	n	n
CCN(Cc1ccccc1)S(=O)(=O)c1ccc(C(=O)N(CCCN(C)C)c2nc3cc4c(cc3s2)OCO4)cc1	n	25	n	n	n	n
COc1ccc(-c2cc(C3CCN(c4cc(Cl)nc(N)n4)CC3)[nH]n2)cc1	n	n	n	n	x	x
CC(NCCC1(C(C)C)CCOC(C)(C)C1)c1cccs1 (configuration not stated)	n	n	n	n	x	x
CCOc1ccc(C(CC(=O)O)NC(=O)C(c2ccccc2)c2ccccc2)cc1OC (configuration not stated)	n	n	n	n	x	x
CCc1nn(C(C)C(=O)N(C)Cc2ccccc2)c(=O)c2cc3occc3n12 (configuration not stated)	n	n	n	n	x	x
COc1ccc(-c2nc(CN3CCC(C(=O)NCC4CCCO4)CC3)c(C)o2)cc1OC (configuration not stated)	n	30	n	n	23	n
O=C(O)c1ccc(NC2=C/C(=N/S(=O)(=O)c3ccccc3)c3ccccc3C2=O)cc1	n	28	n	n	x	x
CCN(Cc1ccccc1)S(=O)(=O)c1ccc(C(=O)N(CCCN(C)C)c2nc3ccc(F)cc3s2)cc1	n	412	n	n	n	n
CC1CCN(S(=O)(=O)c2ccc3c(c2)C(=NO)c2cc(S(=O)(=O)N4CCC(C)CC4)ccc2-3)CC1	n	30	n	n	n	n
Brc1ccc(NC2=Nc3ccccc3CC2)cc1	n	26	n	n	230	n
CN(CCCC1CCCC1)C(=O)CC1C(=O)NCCN1Cc1ccc(F)cc1 (configuration not stated)	n	n	n	n	x	x
CC(O)[C@@H](NC(=O)C1CCC(CNC(=O)[C@H](Cc2ccccc2)NC(=O)OC(C)(C)C)CC1)C(=O)O (some centres not stated)	n	n	n	n	x	x
COc1ccc([C@H]2CC(=O)C=C(c3cccc4c3Oc3ccccc3S4)C2)cc1	n	n	n	n	x	x
CCN(CC)c1ccc(S(=O)(=O)N2CCOCC2)cc1NC(=O)CNCc1cccc(Cl)c1	n	n	n	n	x	x

High-throughput results deposited in PubChem by The Scripps Research Institute Molecular Screening Center.
